Measurements reported in PubChem BioAssay (NCI).
The panel holds about 83,000 compounds, 20% with a hit somewhere; the sample as a whole holds those more often.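 Activity criterion: percent growth below 10, measured after cells in 96-well plates were exposed to a single compound concentration for 48 hours.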 Values without a mark were called inactive. The source made the active and inactive calls.

What was measured:
Assay in all cases: NCI-60 one-dose screen, 48 h (100 = growth as untreated, 0 = no growth, -100 = all killed)
Details in all cases: 10 µM unless noted
NCI-H23 lung = system: NCI-H23 lung
NCI-H226 lung = system: NCI-H226 lung
NCI-H322M lung = system: NCI-H322M lung
HOP-62 NSCLC = system: HOP-62 NSCLC
NCI-H460 lung = system: NCI-H460 lung
HOP-92 NSCLC = system: HOP-92 NSCLC
NCI-H522 lung = system: NCI-H522 lung
A549/ATCC NSCLC = system: A549/ATCC NSCLC
786-0 renal = system: 786-0 renal
COLO 205 colon = system: COLO 205 colon

Row | Structure (SMILES) | growth (NCI-H23 lung) | growth (NCI-H226 lung) | growth (NCI-H322M lung) | growth (HOP-62 NSCLC) | growth (NCI-H460 lung) | growth (HOP-92 NSCLC) | growth (NCI-H522 lung) | growth (A549/ATCC NSCLC) | growth (786-0 renal) | growth (COLO 205 colon)
1 | O=CN1N=C(c2ccc(F)cc2)CC1c1cccc(Nc2ccnc3cc(C(F)(F)F)ccc23)c1 (stereo not given) | 42.5% | 60.3% | 85.1% | 60.8% | 46.7% | 67.4% | 45.6% | 61% | 76.1% | 32.3%
2 | C=C1C(=O)O[C@H]2[C@H]1CC/C(COC(=O)CCCCC(=O)OC/C1=C/CC[C@@]3(C)O[C@H]3[C@H]3OC(=O)C(=C)[C@@H]3CC1)=C\CC[C@@]1(C)O[C@@H]21 | 65.2% | 75.3% | 105% | 86.8% | 99.3% | 61.1% | -36.9% (active) | 94.9% | 68% | -18.9% (active)
3 | Cc1nc2sc(C(=O)Nc3cccc(Cl)c3C)c(N)c2cc1C(C)O (stereo not given) | 32.6% | 95.8% | 55.6% | 25.5% | 11.1% | 43.2% | -24.9% (active) | 24.7% | 35.6% | -4.18% (active)
4 | COc1ccc(OCC(=O)OC(C)C)cc1 | 90.6% | 95.3% | 94% | 101% | 105% | 104% | 97.9% | 102% | 104% | 104%
5 | CC1=C(CCCOC(=O)NCCCl)C2=C(C)C3(CC3)[C@@](C)(O)C(=O)C2=C1 | -0.524% (active) | 70% | 41.1% | -3.61% (active) | 3.59% (active) | 8.91% (active) | 26.6% | 17.9% | 11.6% | 3.83% (active)
6 | Nc1c(C(=O)Nc2cccc3ccccc23)sc2nc3c(cc12)COCC3 | 63.1% | 98% | 82.4% | 39.9% | 31.1% | 61.1% | 26.4% | 50.9% | 38.6% | 58.7%
7 | CCN1CCN(c2ccc(NC(=O)Nc3nc4ccc(-c5ccccc5OC)cc4s3)cc2)CC1 | -16.8% (active) | 56.6% | -86% (active) | -66.2% (active) | -64.4% (active) | 2.16% (active) | -78.1% (active) | -77.1% (active) | -80.7% (active) | -73.2% (active)
8 | N#Cc1nc(-c2ccccc2)oc1S(=O)(=O)NCC(c1ccc(Cl)cc1)N1CCCCC1 (stereo not given) | 78.5% | 117% | 85.3% | 96.3% | 77.2% | 79.4% | -18.3% (active) | 89.2% | 87.1% | 79.3%
9 | COc1cccc2c1-c1ccccc1C2=O | 43.1% | 84.1% | 44.5% | 37.4% | 7.57% (active) | 74% | -13.7% (active) | 23.3% | 23.9% | 11.6%
10 | C=C1C(=O)O[C@H]2[C@H]1CC/C(COC(=O)c1cccnc1N)=C\CC[C@@]1(C)O[C@@H]21 | 33.9% | 26.7% | 87% | 22.8% | 5.22% (active) | 8.05% (active) | -15.3% (active) | 28.4% | 9.12% (active) | -76.5% (active)
11 | COc1cc(C2=N/C(=C\c3cc4ccccc4nc3Oc3ccccc3)C(=O)N2C(=N)N)cc(OC)c1OC | 71% | 18.7% | 55.4% | -0.576% (active) | 52.1% | 27.9% | 60.3% | 77.1% | 28.6% | 90.4%
12 | Nc1c(C(=O)Nc2ccccn2)sc2nc3c(cc12)CCCC3 | 69% | 82.8% | 78.7% | 45.3% | 25.3% | 60.2% | 29.2% | 46.4% | 48.7% | 49.5%
13 | COC(=O)[C@]1(C)CCC[C@]2(C)[C@H]3C[C@H]4C(C(C)C)=C[C@]3(CC[C@H]21)[C@@H]1C(=O)N(CCC#N)C(=O)[C@@H]14 | 93.7% | 81.9% | 109% | 89.9% | 101% | 81.1% | 75.3% | 86% | 99.7% | 94.7%
14 | CC(C)NS(=O)(=O)c1cccc(-c2ccc3c4c(n(CCCN(C)C)c(=O)c3c2)-c2ccccc2C4=O)c1 | 98.6% | 92.9% | 104% | 101% | 28.5% | 114% | 86.7% | 83.5% | 33.8% | 98.9%
15 | C=C1C(=O)O[C@H]2[C@H]1CC/C(COC(=O)c1cn(C)c3ccccc13)=C\CC[C@@]1(C)O[C@@H]21 | 22.5% | -36.5% (active) | 85.2% | 32.4% | 39.7% | -57.9% (active) | -85.1% (active) | 51.4% | -63% (active) | -80.4% (active)
16 | O=C1c2ccccc2C(=O)c2c1oc1c2c(=O)[nH]c2ccc(Cl)cc21 | 21.2% | -28.8% (active) | 14% | -38.7% (active) | -69.7% (active) | -37.2% (active) | -16.8% (active) | -0.0514% (active) | 2.5% (active) | 85.7%
17 | COc1cc(NC(=O)Nc2cnc(Nc3ccc(N4CCOCC4)cc3)nc2Oc2ccc(F)cc2)cc(OC)c1 | 81.2% | 88% | 97.2% | 89.5% | 54.1% | 78.6% | 92.5% | 55.6% | 38.8% | 111%
18 | CCCn1c(N)c(C(N)=O)sc1=S | 105% | 103% | 101% | 98.9% | 114% | 89.5% | 94.5% | 112% | 103% | 118%
19 | CC(C)Cc1cc(CNC(=O)C2[C@H]3CN(C(=O)c4ccccc4)C[C@@H]23)nn1-c1ccccc1 (stereo not given in full) | 96.3% | 94.1% | 95.3% | 83.4% | 102% | 115% | 49.4% | 72.2% | 99.4% | 93.1%
20 | CC(=O)OC[C@]12CC[C@@H](c3cn(Cc4ccc(Cn5cc([C@@H]6CC[C@]7(COC(C)=O)CC[C@]8(C)[C@H](CC[C@@H]9[C@@]%10(C)CC[C@H](OC(C)=O)C(C)(C)[C@@H]%10CC[C@]98C)[C@@H]67)nn5)cc4)nn3)[C@@H]1[C@H]1CC[C@@H]3[C@@]4(C)CC[C@H](OC(C)=O)C(C)(C)[C@@H]4CC[C@@]3(C)[C@]1(C)CC2 | 98.3% | 95.5% | 97.6% | 94.9% | 104% | 103% | 88.5% | 93.5% | 95.5% | 105%
21 | COCCOCCOCc1n(Cc2ccc3ccccc3n2)c2ccccc2[n+]1Cc1ccc2ccccc2n1 | 12.7% | 37.9% | 47.4% | 20.8% | 16.5% | -22.1% (active) | -1.7% (active) | 39.4% | 77.8% | -31.4% (active)
22 | C(=C\c1cn(-c2ccccc2)nc1-c1ccccc1)/c1nnc(-c2c[nH]c3ccccc23)o1 | 51% | 57.3% | 80.3% | 38.9% | 14.1% | 60.2% | 61.5% | 46.7% | 40.6% | 31.8%
23 | CC(=O)O[C@@H]1C[C@]2(C)[C@H]3[C@H](O)C[C@@H]4C5=CC(C)(C)CC[C@]5(C)CC[C@@]4(C)[C@]3(C)CC[C@H]2C(C)(C)[C@H]1O | 95.7% | 99.4% | 118% | 101% | 102% | 115% | 103% | 94% | 99.3% | 117%
24 | Cc1cc(C)n(-c2nc(-c3cccs3)c(C#N)c(=O)[nH]2)n1 | 97.6% | 105% | 92.1% | 81.2% | 96.8% | 102% | 83.8% | 99.9% | 93.1% | 111%
25 | O=C(CCl)N1CCCc2ccccc21 | 101% | 101% | 94% | 107% | 99.3% | 97.2% | 96.8% | 109% | 104% | 108%
